Source: PubChem BioAssay
Sampled rows, rich in hits. Any-hit rate of the full collection: about 2.4%.
Pol eta inh: inhibitors of human DNA polymerase eta; Q9Y253; recombinant Pol eta, fluorescent DNA replication assay; Potency, µM (doses to about 114 µM), most hits filed as inhibitors; 390,000 compounds, 1.2% hits; AID 588591
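Pol eta at 10 nM preincubated with compounds 15 min at room temperature; reaction started with fluorescent substrate (50 nM final) and read kinetically at 0 and 10 min.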
Pol beta inh: blocks human DNA polymerase beta activity. Potency, µM (series often up to 114 µM), most hits filed as inhibitors. P06746. Pol beta primer extension/strand displacement, fluorescence kinetic. 340,000 compounds, 1.3% hits
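Curves were derived by four-parameter Hill fits of normalized qHTS data. The kinetic fluorescent primer-extension read was taken at 0 and 10 min after 50 nM substrate, following a 15 min room-temperature preincubation of 10 nM enzyme with compounds.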
TDP1 inh: blocks human tyrosyl-DNA phosphodiesterase 1. Q9NUW8. recombinant TDP1, AlphaScreen DNA substrate cleavage. Potency, µM (series often up to 130 µM), actives largely listed as inhibitors. 350,000 compounds, 0.28% hits; note: nearly all actives have a fitted effect of over 40% in size
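Compounds were preincubated with Tdp1 (1 nM final) for 15 min at room temperature before substrate (15 nM final) started a 5 min reaction; beads (10 ug/ml final) were then added for 10 min before AlphaScreen detection.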
FEN1 inhibitor: human FEN1 inhibition; P39748; Recombinant FEN1 flap cleavage, fluorescence, 15 min; AID 588795; 390,000 compounds, 0.35% hits; Potency, µM (highest dose often 114 µM), actives largely listed as inhibitors; note: nearly all actives have a fitted effect of over 65% in size
Target sequence (P39748 whole entry, looked up): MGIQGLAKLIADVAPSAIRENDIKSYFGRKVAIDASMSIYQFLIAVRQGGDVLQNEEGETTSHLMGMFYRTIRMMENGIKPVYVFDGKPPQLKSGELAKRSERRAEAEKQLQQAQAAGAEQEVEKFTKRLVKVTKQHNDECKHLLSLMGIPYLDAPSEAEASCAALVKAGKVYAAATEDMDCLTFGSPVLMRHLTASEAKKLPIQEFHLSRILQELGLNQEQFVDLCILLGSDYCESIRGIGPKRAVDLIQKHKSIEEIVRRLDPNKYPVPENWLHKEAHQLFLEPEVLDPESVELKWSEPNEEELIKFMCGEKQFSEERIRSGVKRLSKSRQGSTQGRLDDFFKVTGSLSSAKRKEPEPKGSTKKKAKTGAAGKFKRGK
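Nuclease activity of 10 nM FEN1 was measured after 15 min of room-temperature exposure to titrated compounds, by adding 50 nM flap substrate and reading plates at 0 and 15 min.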
POLI inh: inhibitors of human DNA polymerase iota. 390,000 compounds, 1% hits. Potency, µM (doses to about 115 µM), usual class: inhibitors. Pol iota fluorescent replication assay, 10 min. Q9UNA4
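Pol iota at 10 nM preincubated 15 min with compounds at room temperature; reaction started with fluorescent substrate, 50 nM final. Fluorescence read kinetically at 0 and 10 min; buffer-only wells as negative control.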
Pol kappa inh: inhibitors of human DNA polymerase kappa | Q9UBT6 | purified Pol kappa, fluorescent DNA synthesis assay, 10 min | Potency, µM (series often up to 107 µM), hits mostly inhibitors | 400,000 compounds, 0.53% hits
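Enzyme at 10 nM met test compounds for 15 min at room temperature. Substrate addition (50 nM final) began the reaction, which was monitored by fluorescence at 0 and 10 min.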
A number is an active result; n = inactive; u = inconclusive; x = no result given; [ ] = remark or other dose. Calls come from the whole dose curve; as a rule, active = well fitted curve in the direction sought with a large enough effect; inconclusive = small, poorly fitted or top-dose-only effect, or another doubt; inactive = no such curve, though single readings can be large; an effect the other way counts as inactive or inconclusive.

SMILES	Pol eta inh	Pol beta inh	TDP1 inh	FEN1 inhibitor	POLI inh	Pol kappa inh
O=C(c1ccc2c(c1)N(Cc1cccc(F)c1)C(=O)c1ccccc1S2)N1CCOCC1	u	50µM	n	n	u	n
O=C(O)c1cc(NS(=O)(=O)c2ccc(NC3CCCCC3)c([N+](=O)[O-])c2)cc(C(=O)O)c1	44.7µM	n	n	n	n	n
CCS(=O)(=O)c1nn2c(N)c(/C=C3/C=CC(=O)C(OC)=C3)c(=O)nc2s1	u	n	n	n	n	n
Cc1ccc(NC(=O)CN2C(=O)S/C(=C\c3ccccn3)C2=O)cc1C	n	n	n	n	n	n
Cc1ccc(C(=O)NNC(=O)c2ccncc2)cc1S(=O)(=O)N1CCOCC1	n	x	x	n	n	n
COc1cc(C(c2c(C)[nH][nH]c2=O)c2c(C)[nH][nH]c2=O)cc(OC)c1OC	n	n	n	n	8.9µM	n
C[N+](C)(C)c1ccc(/C=N/Nc2nc(Cl)c(C#N)c(Cl)c2Cl)cc1	u	n	n	n	n	n
CCn1c(SCC(=O)N2c3ccccc3Sc3ccccc32)nnc1-c1ccco1	n	44.7µM	n	n	n	n
O=C(COC(=O)/C=C/c1ccco1)NC1CCCCC1	n	x	50µM	n	n	n
O=C(O)c1ccc(/C=C2/SC(=S)N(Cc3ccccc3)C2=O)cc1	n	n	x	n	n	n
CNc1ccc(/C=C2\C=Cc3ccccc32)cc1OC	x	x	x	n	n	n
O=C(Nc1ccccc1C(F)(F)F)NC1(C(=O)N2CCOCC2)CCCCC1	u	x	x	n	14µM	50µM
COc1ccc(-c2cn3cccnc3n2)cc1NC(=O)c1ccc(Br)o1	n	u	50µM	u	u	n
Cc1cc(C(=O)CSc2nnc(-c3ccco3)o2)c(C)n1C	n	x	n	n	35µM	u
COc1ccc2nc(NC(=O)c3nc(S(=O)(=O)Cc4ccc(C)cc4)ncc3Cl)sc2c1	u	u	n	n	89.1µM	u
COc1cccc(NC(=O)C(=O)NCCc2csc(-c3ccc(C)cc3)n2)c1	n	n	n	n	n	n
CC(C)C(CCNC(=O)CN1C(=O)c2ccccc2C1=O)c1ccco1 (stereo unspecified)	n	n	n	n	n	n
COc1ccc(Cc2nc3ccc(S(=O)(=O)N4CCOCC4)cc3[nH]2)cc1	n	n	n	n	79.4µM	n
N#C/C(=C/c1ccccc1OCc1ccc(F)cc1)c1ccc(C(=O)O)cc1	n	n	x	n	n	n
O=C(OCc1cc(=O)n2nc(-c3cccs3)sc2n1)c1cccc(Cl)c1	n	40µM	n	n	u	n
Cc1cnc(C(=O)OCC(=O)c2csc(N3CCCCC3)n2)cn1	25µM	45µM	n	n	u	n
O=C(O)c1cc(N/N=C/c2c(O)ccc3ccccc23)ccc1Cl	u	79.4µM	x	u	u	u
O=[N+]([O-])c1ccccc1S(=O)(=O)NCCSCc1ccco1	n	x	n	n	u	n
O=C(Nc1ccc(C2=NCCN2)cc1)c1ccc(C(=O)Nc2ccc(C3=NCCN3)cc2)c([N+](=O)[O-])c1	u	2.2µM	n	40µM	10µM	45µM
OCc1cnc(SCc2cccc(F)c2)n1Cc1ccc(F)cc1	n	n	n	n	n	n
SMILES	Pol eta inh	Pol beta inh	TDP1 inh	FEN1 inhibitor	POLI inh	Pol kappa inh
CC(C)OCCCn1c(=O)c2ccccc2n2c(-c3ccccc3)nnc12	n	n	n	n	n	n
O=C1c2cccnc2C(=O)N1CO	n	n	n	n	n	n
CC(OC(=O)/C=C/c1ccco1)C(=O)NC1CCCCC1 (stereo unspecified)	n	x	x	x	x	x
CC[N+](CC)(CC)c1ccc(/C=C/c2ccc3ccccc3n2)cc1	x	x	x	39.8µM	n	44.7µM
CCCCNC(=O)c1ccc2c(c1)ncn2-c1cc(OC)ccc1OC	n	n	n	n	n	n
CCN1CCN(C(=O)c2cc3cc([N+](=O)[O-])ccc3oc2=O)CC1	n	n	n	n	n	n
CCC(C)C(=O)OCC1(c2ccc(C)cc2OC(=O)C(C)C)CO1 (stereo unspecified)	n	40µM	x	n	u	n
O=C(NCc1ccco1)c1cc(-c2ccco2)on1	n	n	n	n	89µM	n
Cc1cccc(Cn2c(=O)n(CCCC(=O)NCc3ccco3)c(=O)c3ccccc32)c1	n	n	n	n	n	n
COc1ccc(Br)cc1CNC(=O)c1ccc(-n2c(C)cc3c2CCC(C)C3)cc1 (stereo unspecified)	n	n	n	n	n	n
COc1ccc(/C=C2\COc3ccccc3C2=O)cc1OC	u	n	n	n	25.1µM	n
CCOc1cc(/C=C2\C(=O)N(c3nc(-c4ccc(Br)cc4)cs3)N=C2c2ccccc2)ccc1O	10µM	10µM	n	50µM	u	79µM
COc1cc(O)c2c(=O)c3c(OC)c(O)ccc3oc2c1	n	n	n	n	n	n
COC(=O)c1cn(CCOc2ccccc2F)c2ccccc12	n	89µM	n	n	n	n
COc1cccc2nccc(/C=C/c3ccc(N(C)C)cc3)c12	x	x	x	n	u	n
CC(=O)N1CCOc2cc(S(=O)(=O)NCc3ccc(C)cc3)c(C)cc21	n	n	n	n	n	n
O=C(Cn1cc(CNCc2ccccc2)nn1)Nc1cc(C(F)(F)F)ccc1Cl	x	x	n	x	x	x
COc1ccc(C(=O)N=c2nc(-c3ccccc3)n(-c3ccccc3)s2)cc1	x	x	x	n	n	n
COc1cc2[nH]c3c(=O)n(CCN4CCCCC4)cnc3c2cc1OC	n	n	n	n	n	22µM
C=CCOc1c(Br)cc(/C=C2/C(=O)ON=C2C)cc1OC	n	n	x	n	89µM	n
O=C(NCc1ccccc1)c1cc(-c2ccco2)on1	n	n	n	n	n	n
CCOC(=O)C1CCN(S(=O)(=O)c2ccc3c(c2)CC(=O)N3C)CC1	u	n	n	n	14µM	n
O=C(c1ccc(OC2CCN(C(=O)C3CC3)CC2)cc1)N(CCO)Cc1ccccc1	n	n	n	n	n	n
O=C(Nc1cccc(-c2cn3cccnc3n2)c1)c1ccc(Br)o1	n	n	x	n	79µM	u
CSc1ccc(CCNC(=O)CSc2ccsc2[N+](=O)[O-])cc1	u	n	n	n	u	u
CCOC(=O)Cc1cc(=O)n2[nH]c(-c3ccccc3)c(-c3ccccc3)c2n1	79µM	14µM	n	n	u	79µM
CCOC(=O)CN1C(=N)N(c2nc(NC(C)C)nc(OC)n2)CC1=O	n	n	x	n	79µM	n
